Calls of active or inactive are those of the source.
Legend:
[1] = tested on: PRMT1 (protein arginine N-methyltransferase 1); test: small molecules binding arginine methyltransferase PRMT1 – biochemical, small-molecule microarray, 635 nm fluorescence, primary screen (AID 1088); conditions: higher = more signal;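 further: binding of Prmt1 protein to compounds spotted on small-molecule microarray slides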
[2] = growth effects on S. cerevisiae YJM789 – YJM789 clinical isolate, OD600, 24 h, basal, primary screen (AID 1089); conditions: higher = more signal, called active from +8 up or from −8 down;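 further: growth of clinical yeast isolate S. cerevisiae YJM 789 seeded 1000 cells per well; test concentration not given here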
[3] = S. pombe growth modifiers, basal conditions – strain 972, OD600, 24 h, no modulator, primary screen (AID 1090);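 further: basal condition with compound alone and no growth modifier present; test concentration not given here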; conditions: S. pombe 972 growth, higher = more signal, called active from +8 up or from −8 down
[4] = budding yeast growth modifiers under rapamycin – strain BY4716, OD600, 96 h, primary screen (AID 1091); further: test concentration not given here; conditions: S. cerevisiae BY4716 + rapamycin, higher = more signal, called active from +8 up or from −8 down
[5] = target: Torsin-1A-interacting protein 2 (Homo sapiens) (UniProt Q8NFQ8); test: small molecules binding lysate-expressed LULL1 – cell lysate, human LULL1 lysate, 635/667 nm fluorescence, primary screen (AID 1092); conditions: small-molecule microarray, hLULL1 lysate binding, 635 nm fluorescence; higher = more signal;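 further: probe is lysate of COS7 cells overexpressing human LULL1; score merges per-feature 667 nm fluorescence with signal-to-noise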
Sequence of Torsin-1A-interacting protein 2 (Homo sapiens) (Q8NFQ8 whole entry, looked up): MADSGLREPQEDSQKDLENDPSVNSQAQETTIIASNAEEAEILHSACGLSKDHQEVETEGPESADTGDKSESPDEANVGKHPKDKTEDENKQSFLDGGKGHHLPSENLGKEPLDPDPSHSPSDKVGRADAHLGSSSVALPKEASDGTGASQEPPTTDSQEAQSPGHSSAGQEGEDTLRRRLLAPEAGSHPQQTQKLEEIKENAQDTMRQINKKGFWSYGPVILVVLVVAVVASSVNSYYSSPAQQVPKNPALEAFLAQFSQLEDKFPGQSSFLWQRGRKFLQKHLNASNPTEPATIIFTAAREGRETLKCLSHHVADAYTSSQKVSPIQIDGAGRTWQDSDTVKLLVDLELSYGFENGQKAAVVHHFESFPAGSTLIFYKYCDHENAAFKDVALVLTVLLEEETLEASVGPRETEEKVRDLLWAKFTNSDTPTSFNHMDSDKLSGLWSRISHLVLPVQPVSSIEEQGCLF

[6] = optical density change of DRC41 E. coli – strain DRC41, OD650, 24 h, E. coli filamentation project, primary screen (AID 1093);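 further: MC1000 strain lacking acrAB efflux and sulA so SOS filamentation is blocked; test concentration not given here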; conditions: E. coli DRC41 growth, higher = more signal, called active from +8 up or from −8 down
[7] = probe aLefty2 binding to arrayed compounds – biochemical, biotinylated probe, 635/667 nm fluorescence, primary screen (AID 1094); conditions: small-molecule microarray, higher = more signal;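 further: score merges spot fluorescence near 667 nm with spot signal-to-noise ratio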
[8] = tested on: Noggin (protein binding on small-molecule microarray); test: small molecules binding Noggin protein – biochemical, 635/667 nm fluorescence, primary screen (AID 1095); conditions: 635 nm fluorescence, higher = more signal;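 further: score merges 667 nm feature fluorescence with signal to noise over triplicate slides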
[9] = target: Neurogenic locus notch homolog protein 3 (Homo sapiens) (UniProt Q9UM47); test: small molecules binding NOTCH3 protein – biochemical, 635/667 nm fluorescence, primary screen (AID 1096); conditions: small-molecule microarray, 635 nm fluorescence, higher = more signal
Sequence of Neurogenic locus notch homolog protein 3 (Homo sapiens) (Q9UM47 whole entry, looked up): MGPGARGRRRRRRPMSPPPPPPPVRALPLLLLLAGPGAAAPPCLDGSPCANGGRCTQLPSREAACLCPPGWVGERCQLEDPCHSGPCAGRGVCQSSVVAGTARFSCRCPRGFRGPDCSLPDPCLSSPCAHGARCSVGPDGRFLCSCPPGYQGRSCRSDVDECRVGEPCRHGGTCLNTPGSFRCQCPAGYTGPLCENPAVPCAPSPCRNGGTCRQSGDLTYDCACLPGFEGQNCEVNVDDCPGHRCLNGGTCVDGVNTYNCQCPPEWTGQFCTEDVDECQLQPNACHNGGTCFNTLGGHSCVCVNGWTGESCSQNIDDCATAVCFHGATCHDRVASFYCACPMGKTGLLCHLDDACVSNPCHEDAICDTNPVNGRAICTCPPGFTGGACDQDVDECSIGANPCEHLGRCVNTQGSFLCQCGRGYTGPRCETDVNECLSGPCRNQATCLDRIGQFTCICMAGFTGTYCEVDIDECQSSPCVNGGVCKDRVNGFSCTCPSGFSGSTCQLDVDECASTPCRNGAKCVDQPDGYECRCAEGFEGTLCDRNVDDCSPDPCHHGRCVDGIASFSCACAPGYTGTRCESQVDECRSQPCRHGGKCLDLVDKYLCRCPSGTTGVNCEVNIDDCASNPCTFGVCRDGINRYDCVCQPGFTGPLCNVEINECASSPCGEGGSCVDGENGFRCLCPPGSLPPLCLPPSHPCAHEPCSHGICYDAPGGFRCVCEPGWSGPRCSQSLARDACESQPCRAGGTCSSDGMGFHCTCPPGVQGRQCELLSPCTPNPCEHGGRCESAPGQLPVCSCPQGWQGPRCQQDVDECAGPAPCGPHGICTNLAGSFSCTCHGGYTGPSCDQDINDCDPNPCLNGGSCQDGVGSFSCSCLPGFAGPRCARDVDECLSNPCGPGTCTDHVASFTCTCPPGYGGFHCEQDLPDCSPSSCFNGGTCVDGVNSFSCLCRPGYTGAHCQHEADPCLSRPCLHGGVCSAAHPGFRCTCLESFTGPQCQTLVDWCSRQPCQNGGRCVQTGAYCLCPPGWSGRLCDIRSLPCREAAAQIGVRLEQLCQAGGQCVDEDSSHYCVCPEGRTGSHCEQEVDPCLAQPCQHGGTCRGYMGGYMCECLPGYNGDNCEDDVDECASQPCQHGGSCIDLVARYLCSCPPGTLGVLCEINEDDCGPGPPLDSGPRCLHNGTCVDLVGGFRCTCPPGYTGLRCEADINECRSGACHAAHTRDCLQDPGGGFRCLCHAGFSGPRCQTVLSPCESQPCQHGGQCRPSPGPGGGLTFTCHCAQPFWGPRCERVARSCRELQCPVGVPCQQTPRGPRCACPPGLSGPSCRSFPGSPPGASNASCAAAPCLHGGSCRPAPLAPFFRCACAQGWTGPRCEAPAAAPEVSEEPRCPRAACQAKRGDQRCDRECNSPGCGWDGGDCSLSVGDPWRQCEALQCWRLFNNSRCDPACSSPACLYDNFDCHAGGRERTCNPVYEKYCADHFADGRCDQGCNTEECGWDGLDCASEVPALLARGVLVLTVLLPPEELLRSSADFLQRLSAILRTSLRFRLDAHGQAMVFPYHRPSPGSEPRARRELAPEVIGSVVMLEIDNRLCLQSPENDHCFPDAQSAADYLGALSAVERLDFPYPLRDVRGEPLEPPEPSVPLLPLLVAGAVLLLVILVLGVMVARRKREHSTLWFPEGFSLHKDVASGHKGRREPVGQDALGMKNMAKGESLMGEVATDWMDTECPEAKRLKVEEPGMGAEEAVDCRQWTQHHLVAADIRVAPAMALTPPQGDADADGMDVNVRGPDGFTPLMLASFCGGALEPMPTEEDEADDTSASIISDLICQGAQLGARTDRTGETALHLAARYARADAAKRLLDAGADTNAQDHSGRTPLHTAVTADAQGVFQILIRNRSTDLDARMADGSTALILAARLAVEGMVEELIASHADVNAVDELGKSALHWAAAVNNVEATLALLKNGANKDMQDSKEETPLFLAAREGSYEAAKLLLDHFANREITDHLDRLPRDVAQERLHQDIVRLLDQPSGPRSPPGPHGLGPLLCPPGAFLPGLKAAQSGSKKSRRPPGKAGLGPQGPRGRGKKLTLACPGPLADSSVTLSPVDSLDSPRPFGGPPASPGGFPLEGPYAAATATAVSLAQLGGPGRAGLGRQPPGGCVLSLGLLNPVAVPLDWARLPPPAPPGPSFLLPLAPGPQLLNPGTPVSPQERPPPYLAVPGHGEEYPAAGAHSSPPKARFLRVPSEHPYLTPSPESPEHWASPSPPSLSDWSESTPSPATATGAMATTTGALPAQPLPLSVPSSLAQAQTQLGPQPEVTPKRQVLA

[10] = probe aEGFR binding to arrayed compounds – biochemical, biotinylated probe, 635/667 nm fluorescence, primary screen (AID 1097); conditions: small-molecule microarray, higher = more signal;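 further: probe is a biotinylated anti-EGFR antibody binding compounds printed on slides; score combines fluorescence near 667 nm and signal to noise of each spot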
[11] = tested on: Plasmodium falciparum Sir2 (PF13_0152, Sir2A); test: Plasmodium falciparum Sir2A binding compounds – biochemical, small-molecule microarray, 635 nm fluorescence, primary screen (AID 1098); conditions: fluorescence 635 nm, higher = more signal;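 further: score merges spot fluorescence intensity with its signal-to-noise ratio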
[12] = probe aDKK1 binding to arrayed compounds – biochemical, biotinylated probe, 635/667 nm fluorescence, primary screen (AID 1099); conditions: small-molecule microarray, higher = more signal;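 further: score merges 667nm spot fluorescence with signal to noise across triplicate slides; reference of the scale not given here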
[13] = probe aCHRDL2 binding to arrayed compounds – biochemical, biotinylated probe, 635/667 nm fluorescence, primary screen (AID 1100); conditions: small-molecule microarray, higher = more signal
[14] = change in splice reporter luminescence, either direction, cell-based, HEK293, spliceosome inhibition project, primary screen (AID 1101); conditions: HEK293 splicing luciferase reporter, 24 h, higher = more signal, called active from +8 up or from −8 down;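 further: HEK293 cells carrying a splicing-competent luciferase reporter gene; test concentration not given here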
[15] = target: Fibroblast growth factor 10 (Homo sapiens) (UniProt O15520); test: compounds binding fibroblast growth factor 10 – biochemical, small-molecule microarray, 635 nm fluorescence, primary screen (AID 1102); conditions: FGF10 binding, fluorescence 635 nm, higher = more signal
Sequence of Fibroblast growth factor 10 (Homo sapiens) (O15520 whole entry, looked up): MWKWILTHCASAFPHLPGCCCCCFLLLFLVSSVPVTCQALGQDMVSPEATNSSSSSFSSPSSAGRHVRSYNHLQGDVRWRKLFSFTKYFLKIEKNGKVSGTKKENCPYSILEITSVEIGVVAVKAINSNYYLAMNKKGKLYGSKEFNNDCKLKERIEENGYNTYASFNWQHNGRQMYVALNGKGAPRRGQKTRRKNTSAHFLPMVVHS

[16] = tested on: glycogen synthase kinase-3 (GSK3A per assay name; protocol says GSK3B); test: compounds binding glycogen synthase kinase-3 – biochemical, small-molecule microarray, 635 nm fluorescence, GSK3A, primary screen (AID 1103); conditions: fluorescence 635 nm, higher = more signal; further: the record names both GSK3A and GSK3B
[17] = target: Epidermal growth factor receptor (Homo sapiens) (UniProt P00533); test: compounds binding epidermal growth factor receptor – biochemical, small-molecule microarray, 635 nm fluorescence, primary screen (AID 1104); conditions: EGFR binding, higher = more signal;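 further: score merges 667 nm emission intensity with spot signal to noise over triplicate slides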
Sequence of Epidermal growth factor receptor (Homo sapiens) (P00533 whole entry, looked up): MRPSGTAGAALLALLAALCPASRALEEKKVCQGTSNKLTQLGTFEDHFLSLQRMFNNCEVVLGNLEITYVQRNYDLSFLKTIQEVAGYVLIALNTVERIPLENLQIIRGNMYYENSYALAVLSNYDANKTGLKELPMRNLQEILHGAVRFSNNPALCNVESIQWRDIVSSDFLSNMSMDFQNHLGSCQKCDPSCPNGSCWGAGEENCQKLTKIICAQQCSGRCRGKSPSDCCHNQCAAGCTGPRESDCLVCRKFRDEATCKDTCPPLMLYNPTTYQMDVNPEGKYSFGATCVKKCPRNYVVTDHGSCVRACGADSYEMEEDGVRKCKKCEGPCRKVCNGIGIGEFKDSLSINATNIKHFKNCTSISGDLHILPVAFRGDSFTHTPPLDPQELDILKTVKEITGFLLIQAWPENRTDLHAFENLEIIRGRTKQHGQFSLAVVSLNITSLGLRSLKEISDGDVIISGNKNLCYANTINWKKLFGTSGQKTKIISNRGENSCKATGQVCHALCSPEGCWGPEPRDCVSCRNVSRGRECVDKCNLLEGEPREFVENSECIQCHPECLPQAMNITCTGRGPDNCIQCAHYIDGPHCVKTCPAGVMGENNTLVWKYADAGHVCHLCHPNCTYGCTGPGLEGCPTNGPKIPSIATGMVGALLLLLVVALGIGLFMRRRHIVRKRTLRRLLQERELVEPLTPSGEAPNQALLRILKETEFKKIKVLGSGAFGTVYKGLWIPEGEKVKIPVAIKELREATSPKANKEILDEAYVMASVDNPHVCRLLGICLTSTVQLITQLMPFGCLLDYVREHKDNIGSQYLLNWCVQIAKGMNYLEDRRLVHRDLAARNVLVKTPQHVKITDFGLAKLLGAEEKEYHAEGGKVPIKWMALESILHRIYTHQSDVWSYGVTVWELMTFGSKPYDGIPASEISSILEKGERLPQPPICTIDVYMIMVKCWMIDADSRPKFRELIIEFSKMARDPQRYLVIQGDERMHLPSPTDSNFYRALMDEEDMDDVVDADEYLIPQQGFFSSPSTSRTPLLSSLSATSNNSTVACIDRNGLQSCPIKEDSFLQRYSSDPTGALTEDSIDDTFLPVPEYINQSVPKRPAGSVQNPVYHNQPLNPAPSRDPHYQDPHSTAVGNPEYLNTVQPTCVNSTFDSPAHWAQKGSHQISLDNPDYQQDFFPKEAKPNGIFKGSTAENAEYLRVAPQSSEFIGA

[18] = target: Follistatin-related protein 3 (Homo sapiens) (UniProt O95633); test: compounds binding follistatin-related protein 3 – biochemical, small-molecule microarray, 635 nm fluorescence, primary screen (AID 1105); conditions: FSTL3 binding, higher = more signal;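 further: score merges emission near 667 nm and signal to noise per printed spot across three slides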
Sequence of Follistatin-related protein 3 (Homo sapiens) (O95633 whole entry, looked up): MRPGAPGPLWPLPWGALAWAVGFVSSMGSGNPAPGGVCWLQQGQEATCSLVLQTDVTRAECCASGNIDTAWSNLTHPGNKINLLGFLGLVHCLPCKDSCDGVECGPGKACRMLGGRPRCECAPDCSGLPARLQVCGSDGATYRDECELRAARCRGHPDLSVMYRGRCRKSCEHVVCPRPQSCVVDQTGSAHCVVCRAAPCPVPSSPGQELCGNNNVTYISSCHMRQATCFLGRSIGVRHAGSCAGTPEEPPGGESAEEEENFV

[19] = target: Dickkopf-related protein 1 (Homo sapiens) (UniProt O94907); test: small molecules binding DKK1 protein – biochemical, small-molecule microarray, 635 nm fluorescence scan, primary screen (AID 1106); conditions: higher = more signal;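 further: score merges emission near 667 nm with signal to noise over three replicate slides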
Sequence of Dickkopf-related protein 1 (Homo sapiens) (O94907 whole entry, looked up): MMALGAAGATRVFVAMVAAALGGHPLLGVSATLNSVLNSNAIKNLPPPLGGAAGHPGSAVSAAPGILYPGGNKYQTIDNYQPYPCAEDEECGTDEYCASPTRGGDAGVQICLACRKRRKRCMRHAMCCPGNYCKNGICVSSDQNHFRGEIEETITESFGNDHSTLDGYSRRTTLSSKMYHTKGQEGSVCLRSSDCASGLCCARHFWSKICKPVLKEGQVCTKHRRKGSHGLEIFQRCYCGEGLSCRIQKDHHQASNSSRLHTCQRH

[20] = tested on: Inhibin beta A chain (activin A); test: small molecules binding activin A – biochemical, small-molecule microarray, 635 nm fluorescence scan, primary screen (AID 1107); conditions: INHBA, higher = more signal;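 further: mouse activin A protein probed at 4.33 µg/mL on printed slides; score merges bound-protein fluorescence near 667 nm with spot signal-to-noise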

Row | Compound | composite z-score [1] | z-score [2] | z-score [3] | z-score [4] | composite z-score [5] | z-score [6] | composite z-score [7] | composite z-score [8] | composite z-score [9] | composite z-score [10] | composite z-score [11] | composite z-score [12] | composite z-score [13] | z-score [14] | composite z-score [15] | composite z-score [16] | composite z-score [17] | composite z-score [18] | composite z-score [19] | composite z-score [20]
1 | CC(CCN1CCCCc2nc(C)c(C)cc21)=NOC(C)CN1CCCc2nc(C)c(C)cc21 (stereo not given) | 1.52 | -1.19 (inactive) | -1.06 (inactive) | -0.321 (inactive) | 2.91 | 0.162 (inactive) | 0.447 | 1.07 | 1.04 | 0.509 | 1.53 | 0.699 | -0.324 | 0.506 (inactive) | 1.35 | 1.32 | 1.56 | 1.47 | 1.05 | 1.5
2 | COC(=O)[C@@H]1CCCN1C(=O)[C@@H](C)CO | 0.177 | -1.12 (inactive) | -0.988 (inactive) | 0.258 (inactive) | 0.93 | -0.197 (inactive) | -0.152 | 0.415 | 0.753 | 0.0055 | 0.42 | -0.0908 | -0.445 | -0.74 (inactive) | 0.601 | 1.24 | 0.524 | 0.592 | 0.547 | -0.198
3 | COc1ccc(O[C@H]2C=C[C@@H](c3ccccc3)O[C@@H]2COC(=O)CCC(C)=NO[C@@H](C)c2cc(-c3c(C)cc(C)cc3C)no2)cc1 | -0.225 | -0.843 (inactive) | 1.09 (inactive) | -0.159 (inactive) | -0.687 | -0.312 (inactive) | -0.219 | -0.916 | -2.17 | -0.214 | -0.0775 | -0.344 | 0.268 | -0.398 (inactive) | -1.05 | -2.04 | -0.747 | -1.39 | -0.872 | 0.934
4 | CCOC(=O)C1=CCC(c2cc3ccccc3[nH]2)NC1 (stereo not given) | 0.37 | -1.36 (inactive) | -2.39 (inactive) | 1.42 (inactive) | 2.45 | -0.0849 (inactive) | 0.389 | -0.465 | 0.335 | -0.0065 | 1.47 | 1.1 | 1.31 | -1.02 (inactive) | 0.0855 | 0.233 | 0.242 | 0.0799 | -0.494 | 1.65
5 | CS(=O)(=O)CCOC(=O)C1=CC(CCCO)=CC(c2cccs2)N(Cc2cccc(OC(F)(F)F)c2)C=C1C(=O)OCCS(C)(=O)=O (stereo not given) | 1.57 | -0.522 (inactive) | -2.82 (inactive) | -1.34 (inactive) | 2.17 | -0.0221 (inactive) | 0.0651 | 0.025 | 0.993 | 0.0269 | 0.811 | 0.674 | 0.742 | 0.538 (inactive) | 0.739 | 0.873 | -0.37 | 0.14 | -0.06 | 0.915
6 | COC(=O)C1=C(C)[C@@H](O)[C@@H](C)[C@H](c2c(OC)c(OC)c(C)c(OC)c2OC)O1 | -0.462 | 0.645 (inactive) | 0.629 (inactive) | -0.22 (inactive) | -0.166 | 0.164 (inactive) | -0.142 | 0.461 | 0.105 | -0.106 | 0.191 | -0.27 | -0.595 | -0.361 (inactive) | 0.256 | -0.419 | 0.269 | 0.398 | 0.56 | 0.394
7 | C#CCCCON=C1C[C@@H](O)[C@@H](O)[C@@H]2[C@@H]3C(=O)N([C@@H](C)c4ccccc4)C(=O)[C@@H]3CC[C@H]12 | 0.37 | 0.45 (inactive) | 0.347 (inactive) | -0.418 (inactive) | 0.773 | 0.229 (inactive) | 0.0008 | 0.573 | 0.999 | 0.207 | 0.933 | -0.253 | -0.483 | -1.28 (inactive) | 0.478 | 0.283 | 0.474 | 0.921 | 0.618 | 0.551
8 | Cc1cc2c(nc1C)CCCN2CC(C)ON=C1[C@H]2CCn3c(=O)n(-c4ccccc4)c(=O)n3[C@H]2[C@H](O)[C@@H]2O[C@H]12 (stereo not given in full) | 1.51 | -0.706 (inactive) | -0.829 (inactive) | -0.115 (inactive) | 1.42 | -0.414 (inactive) | -0.138 | 0.725 | 1.01 | -0.0141 | 0.508 | -0.013 | -0.499 | -0.736 (inactive) | 0.618 | 1.1 | 0.822 | 0.828 | 0.686 | 0.693
9 | COC(=O)[C@H](C)NC(=O)CCC1CC(OC(=O)NCc2cccc3ccccc23)CC2(CCCC(COC(=O)NCCc3ccc(Cl)cc3)O2)O1 (stereo not given in full) | 1.27 | -0.915 (inactive) | -0.253 (inactive) | 0.511 (inactive) | 1.57 | 0.129 (inactive) | -0.145 | 0.328 | 1.13 | -0.0967 | -0.0744 | -0.299 | -0.444 | -0.875 (inactive) | 0.794 | 0.69 | 0.381 | 0.494 | 0.302 | -0.131
10 | CCOC(=O)[C@H](CC(C)C)NC(=O)CCC1CC(OC(=O)NCc2cccc3ccccc23)CC2(CCCC(COC(=O)NCCc3ccccc3OC)O2)O1 (stereo not given in full) | 1.28 | -0.133 (inactive) | -0.0584 (inactive) | 0.407 (inactive) | 2.96 | -0.197 (inactive) | -0.0505 | 0.686 | 0.957 | -0.0304 | 0.766 | -0.141 | -0.39 | -0.139 (inactive) | 1 | 1.03 | 0.387 | 0.866 | 0.555 | 0.182

From PubChem BioAssay
